The nature of assay [1]: TOX21_p53_BLA_p2_viability: Viability Assessment in the Tox21 HCT-116 p53 Agonism Beta-lactamase Assay, Phase 2 (AID 2283591).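 Further: compound exposure lasted 16 h at 37 °C; actives lower the ATP signal meaning cytotoxicity.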 The method in brief:
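Cytotoxicity readout: CellTiter-Glo ATP luminescence, 30 min at room temperature, after the beta-lactamase read. Cells were HCT116 exposed 16 h at 37C to compounds pin-transferred at 217-fold dilution from DMSO stocks.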

For assay [2], the target named is Cellular tumor antigen p53 (Homo sapiens) (UniProt P04637). Nature of the assay: TOX21_p53_BLA_p2_ratio: Tox21 HCT-116 p53 Agonism Beta-lactamase Assay, Ratio, Phase 2 (AID 2283592). The gist of the method:
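Cleaved-to-uncleaved substrate ratio (460 vs 530 nm) measured in HCT116 cells with an inducible beta-lactamase reporter linked to p53 activity. Compounds incubated 16 h at 37C before 2 h room-temperature CCF4-AM loading.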

The target is the same in assay [3]. Nature of the assay: TOX21_p53_BLA_p3_ratio: Tox21 HCT-116 p53 Agonism Beta-lactamase Assay, Ratio, Phase 3 (AID 2283596). The gist of the method: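 Cells were seeded at 4000/well, rested 5 h at 37C, then dosed with DMSO compound solutions (217-fold dilution) for 16 h. CCF4-AM substrate was loaded for 2 h at room temperature, and the 460/530 nm emission ratio was fitted for gain of signal versus DMSO.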

A short description of assay [4]: TOX21_p53_BLA_p4_viability: Viability Assessment in the Tox21 HCT-116 p53 Agonism Beta-lactamase Assay, Phase 4 (AID 2283597).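 Further: hits lower the luminescence signal meaning cytotoxicity.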 The method in brief: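 Viability is taken as cellular ATP: after 16 h compound exposure of HCT116 cells and a 2 h room-temperature CCF4-AM substrate step, CellTiter-Glo reagent is added and luminescence is measured 30 min later.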
Assay [5] addresses Cellular tumor antigen p53 (Homo sapiens) (UniProt P04637). Put plainly: TOX21_p53_BLA_p5_ratio: Tox21 HCT-116 p53 Agonism Beta-lactamase Assay, Ratio, Phase 5 (AID 2283599). The method in brief:
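Beta-lactamase reporter ratio (blue 460 nm over green 530 nm, 405 nm excitation) after 2 h CCF4-AM loading, in HCT-116 cells exposed 16 h at 37 C to compounds pinned at 217-fold dilution. Increases relative to DMSO baseline scored.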

Assay [6] shares this target. Put plainly: TOX21_p53_BLA_p4_ratio: Tox21 HCT-116 p53 Agonism Beta-lactamase Assay, Ratio, Phase 4 (AID 2283601). The method in brief:
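Signal is the blue/green (460nm/530nm) ratio of cleaved versus uncleaved CCF4-AM substrate, read after 2 h substrate loading. Cells were HCT116 carrying the p53-responsive beta-lactamase reporter, dosed 16 h at 37C, 5% CO2; CellTiter-Glo measured in parallel.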

Assay [7] in a line: TOX21_p53_BLA_p5_viability: Viability Assessment in the Tox21 HCT-116 p53 Agonism Beta-lactamase Assay, Phase 5 (AID 2283600). The method in brief:
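Viability is taken from cellular ATP content, measured by luciferase luminescence in the same wells after the beta-lactamase ratio read. Cells are seeded at 4000 per well and exposed to DMSO-dissolved compounds, diluted 217-fold, for 16 h.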

Records with an inconclusive call do not appear. Calls of active or inactive are those of the source. How the source made its calls: active means hit-call score of the fitted dose curve at least 0.9, where 1 is the maximum; inconclusive means response in the unintended direction; inactive means score below 0.9.

Cellular tumor antigen p53 (Homo sapiens), sequence (P04637 whole entry, looked up): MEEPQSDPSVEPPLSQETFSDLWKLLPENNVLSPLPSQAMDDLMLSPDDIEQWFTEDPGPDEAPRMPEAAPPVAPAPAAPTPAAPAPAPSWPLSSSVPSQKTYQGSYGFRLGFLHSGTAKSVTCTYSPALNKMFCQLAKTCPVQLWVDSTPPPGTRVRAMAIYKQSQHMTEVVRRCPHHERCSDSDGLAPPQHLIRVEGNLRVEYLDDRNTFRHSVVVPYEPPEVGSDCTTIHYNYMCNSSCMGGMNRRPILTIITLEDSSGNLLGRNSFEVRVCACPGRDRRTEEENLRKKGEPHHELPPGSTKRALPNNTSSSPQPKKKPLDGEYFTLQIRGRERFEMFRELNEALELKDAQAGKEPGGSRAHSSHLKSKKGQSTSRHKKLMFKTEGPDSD

Turning to `CC(C)(O)[C@@H]1[C@H]2OC(=O)[C@@H]1[C@]1(O)C[C@H]3O[C@]34C(=O)O[C@H]2[C@]14C` (tested in a mixture with another compound), the call in assay [1], in assay [2], in assay [3], in assay [4], in assay [5] and in assay [6] was inactive.
As to `O=P(O)(O)C(Cl)(Cl)P(=O)(O)O`, the outcome in assay [1], in assay [2], in assay [3], in assay [4], in assay [5] and in assay [7] was inactive. In assay [6], the outcome was inactive.
Regarding `CC(=O)C1CCOC1=O` (stereo unspecified), the molecule was classed as inactive in assay [1], in assay [2], in assay [3], in assay [5], in assay [7] and in assay [6].
With `CCCN1CCC[C@@H]2Cc3nc(N)ncc3C[C@H]21`, the call in assay [1], in assay [2], in assay [4] and in assay [5] was inactive.
Take `C=CC(C)(CCC=C(C)C)OC(=O)c1ccccc1N` (stereo unspecified): the result in assay [1], in assay [2], in assay [3], in assay [5], in assay [7] and in assay [6] was inactive.
For the molecule `O=C1CCCCC1CN1CCCCC1` (stereo unspecified), the call in assay [1], in assay [2], in assay [3], in assay [4] and in assay [6] was inactive.
For `CC[C@@H](CO)NC(=O)[C@@H]1C=C2c3cccc4[nH]cc(c34)C[C@H]2N(C)C1`, the molecule was classed as inactive in assay [1], in assay [2], in assay [3], in assay [4], in assay [7] and in assay [6].
The AC50 is the concentration giving half of the maximal activity seen. As to `COC(=O)C(Br)CBr` (stereo unspecified), the result in assay [1], in assay [2], in assay [5] and in assay [6] was inactive. In assay [3], the AC50 is 48 µM (active).
Consider `COc1ccc2c(C(=O)c3ccc(Cl)cc3)c(C)n(CC(=O)O)c2c1`, for which the molecule was called inactive in assay [1], in assay [2], in assay [4], in assay [5], in assay [7] and in assay [6].
Consider `CC(C)(C)NC[C@H](O)c1ccc(O)cc1Cl`, for which the outcome in assay [1], in assay [2] and in assay [4] was inactive.
Take `CNC(=O)Oc1cc(C)c(N(C)C)c(C)c1`: the molecule was classed as inactive in assay [1], in assay [2], in assay [3], in assay [5] and in assay [6].
As for `O=C(O)/C=C/C(=O)O`, the outcome in assay [1], in assay [2], in assay [3], in assay [5], in assay [7] and in assay [6] was inactive.
On to `[2H]C([2H])([2H])[C@H](N)Cc1ccccc1`, for which the call in assay [1], in assay [2], in assay [3] and in assay [7] was inactive.
With `O=c1oc2ccccc2c(O)c1C1CCCc2ccccc21` (stereo unspecified), the outcome in assay [1], in assay [2], in assay [3], in assay [5] and in assay [7] was inactive.
Consider `COc1ccc(C=O)cc1O`, for which the result in assay [1], in assay [2], in assay [3], in assay [5] and in assay [6] was inactive.
With `NC1(c2ccccc2)CCCCC1`, the outcome in assay [1], in assay [2], in assay [3], in assay [5], in assay [7] and in assay [6] was inactive.
Turning to `CN1[C@@H]2CC[C@H]1CC(O)C2` (stereo partly specified), the call in assay [1], in assay [2], in assay [3], in assay [5], in assay [7] and in assay [6] was inactive.
`CC(C)NCC(O)c1ccc(N)c(C#N)c1` (stereo unspecified): the outcome in assay [1], in assay [2], in assay [3], in assay [5], in assay [7] and in assay [6] was inactive.
On to `O=C(O)c1cc(Cl)ccc1Cl`, for which the molecule was classed as inactive in assay [1], in assay [2], in assay [3], in assay [5] and in assay [7].
In the case of `C[C@H]1[C@@H]2Cc3ccc(O)cc3[C@@]1(C)CCN2C`, the outcome in assay [1], in assay [2], in assay [3], in assay [5], in assay [7] and in assay [6] was inactive.
With `OP(O)c1ccccc1`, the molecule was classed as inactive in assay [1], in assay [2], in assay [3], in assay [5], in assay [7] and in assay [6].
As to `CCC1(c2ccccc2)C(=O)NC(=O)N(C)C1=O` (stereo unspecified), the call in assay [1], in assay [2], in assay [3] and in assay [7] was inactive.
As for `CC[N+](C)(CC)CCOC(=O)C(O)(c1ccccc1)c1ccccc1`, the molecule was called inactive in assay [1], in assay [2], in assay [3], in assay [5], in assay [7] and in assay [6].
On to `Clc1cc2c(cc1Cl)Oc1cc(Cl)c(Cl)cc1O2`, for which the result in assay [1], in assay [2], in assay [4] and in assay [5] was inactive.
In the case of `ClCc1ccc(Cl)cc1Cl`, the call in assay [1], in assay [2], in assay [3], in assay [5] and in assay [7] was inactive.
For `O=[N+]([O-])c1cccc(O)c1`, the call in assay [1], in assay [2], in assay [4], in assay [5] and in assay [7] was inactive.
For `C=CCC1([C@@H](C)CCC)C(=O)NC(=O)NC1=O`, the call in assay [1], in assay [2], in assay [4], in assay [5] and in assay [7] was inactive.
As to `CCOP(=S)(OCC)Oc1ncn(-c2ccccc2)n1`, the result in assay [1], in assay [2], in assay [3], in assay [4], in assay [7] and in assay [6] was inactive.
On to `C=CCOC(C)=O`, for which the molecule was classed as inactive in assay [1], in assay [2], in assay [3], in assay [5], in assay [7] and in assay [6].
As to `CC(Cc1ccccc1)NCCn1cnc2c1c(=O)n(C)c(=O)n2C` (stereo unspecified), the call in assay [1], in assay [2], in assay [3], in assay [5], in assay [7] and in assay [6] was inactive.
On to `CCN(CC)Cc1nccn1-c1ccc([N+](=O)[O-])cc1C(=O)c1ccccc1Cl`, for which the result in assay [1], in assay [2], in assay [4], in assay [5] and in assay [7] was inactive.
Regarding `C=CCN(C1=NCCN1)c1c(Cl)cccc1Cl`, the molecule was classed as inactive in assay [1], in assay [2], in assay [3] and in assay [5].
For `CN1CCN(C(=O)O[C@H]2c3nccnc3C(=O)N2c2ccc(Cl)cn2)CC1`, the result in assay [1], in assay [2], in assay [3], in assay [4], in assay [7] and in assay [6] was inactive.

These data come from PubChem BioAssay (EPA / NIEHS).
